Source: PubChem BioAssay
YB-1 expression – YB-1 expression inhibition | U2OS, qRT-PCR YB-1 vs CDIP delta delta Cp, 16 h; active compounds read high; zero = DMSO, each unit about twofold | delta delta Cp (YB-1 minus CDIP) (concentration not given with the values) | 30,000 compounds, 0.37% hits | AID 434959;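 active means delta delta Cp rounded down to an integer at or above 3, about 3 SD of DMSO wells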;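 further: higher means less YB-1 transcript or more CDIP transcript relative to DMSO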
MITF inh – MITF inhibition; inhibition, % (no concentration beside the values); 37,000 compounds, 0.28% hits; AID 2240; TRPM1 promoter luciferase, luminescence, 24 h; in the data active means inhibition above about 85%; inconclusive means no clear call, values can overlap the other calls; inactive means below about 68%;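 further: human melanocyte line stably carrying TRPM1 promoter luciferase reporter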
NOMO-1 viab – STK33 inhibitor candidate reducing NOMO-1 cell viability. NOMO-1 AML viability, CellTiter-Glo luminescence, 72 h. inhibition, % (no concentration beside the values). 37,000 compounds, 7.5% hits; in the data active means inhibition above about 80%; inconclusive means no clear call, values can overlap the other calls
PD-1 reverse act – reversal of PD-1 mediated T-cell inhibition | primary human CD4 T cells, PD-L1 beads, CellTiter-Glo 96 h | activation, % (no concentration beside the values) | 29,000 tested, under 10 active; call rule not given here;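 further: 0% = median vehicle wells and 100% = positive control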
U2OS ROS induce – raises reactive oxygen species in U2OS cancer cells; AID 624156; ROS induction (% of piperlongumine), % at 10 µM; U2OS ROS induction, H2DCF-DA fluorescence; 46,000 compounds, 2% hits; in the data active means ROS induction above about 79%, passing the limit was not always enough; inconclusive means no clear call, values can overlap the other calls;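 further: 0% = DMSO vehicle median and 100% = reference compound median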
* hit, by the source's call; ? = inconclusive; . = no result given. This excerpt belongs to a sample that is enriched for hits.

SMILES	YB-1 expression	MITF inh	NOMO-1 viab	PD-1 reverse act	U2OS ROS induce
COc1ccc2[nH]c3c(=O)n(Cc4ccc(C(=O)NCCc5ccc(C)cc5)cc4)c(=S)[nH]c3c2c1	.	.	.	.	35.1
C[C@@H]1CN([C@H](C)CO)C(=O)Cc2cc(NC(=O)Nc3ccccc3)ccc2O[C@@H]1CN(C)Cc1ccc(Oc2ccccc2)cc1	-0.201	31.6	115.2*	-7.4	36.3
C[C@]12CC[C@@H]3c4ccc(O)cc4CC[C@H]3[C@@H]1CC[C@@H]2O	0.0815	24.1	87.3*	.	-4.4
C[C@H](CO)N1C[C@H](C)[C@H](CN(C)Cc2ccc3c(c2)OCO3)Oc2ccc(NC(=O)C3CCCCC3)cc2C1=O	-0.311	0.3	93.5*	0.3	8.4
Cc1ccc(-c2cc(C(F)(F)F)n3ncc(C(=O)NCc4ccco4)c3n2)cc1	.	-15.0	11.6	-4.8	95.5*
CCOC(=O)Cn1c(-c2cccnc2)nc(-c2ccccc2)c1-c1ccccc1	0.0237	3.3	114.8*	-12.4	73.7
C[C@H](CO)N1C[C@H](C)[C@@H](CN(C)C(=O)Nc2ccc(C(F)(F)F)cc2)Oc2c(NC(=O)Nc3ccccc3)cccc2C1=O	-0.377	-5.7	12.6	-1.9	-6.9
COc1ccc(NC(=O)Nc2ccc3c(c2)C(=O)N([C@H](C)CO)C[C@H](C)[C@H](CN(C)Cc2ccc(C(F)(F)F)cc2)OCCCC[C@@H](C)O3)cc1	0.124	19.8	121.8*	-2.8	15.6
C[C@H](CO)N1C[C@H](C)[C@H](CN(C)Cc2ccc(Oc3ccccc3)cc2)Oc2ccc(NC(=O)Cc3ccccc3)cc2CC1=O	-0.555	28.0	115.7*	.	20.1
CCOC(=O)c1cnn(CCOC(=O)c2ccc(C)cc2)c1NC(=O)c1ccc(C)cc1	.	.	.	.	-4.7
C=CCNC(=O)[C@H]1[C@@H]2C(=O)O[C@@H](c3ccccc3)[C@@H](c3ccccc3)N2[C@@H](c2ccc(OCCO)cc2)[C@]12C(=O)N(C(=O)OCCOC)c1ccc(C#CCC(C(=O)OC)C(=O)OC)cc12	0.338	.	.	.	156.5*
Cc1ccc(NC(=O)C(=O)NCc2ccccn2)cc1C	.	-106.6	12.6	.	.
C[C@@H]1CN([C@H](C)CO)C(=O)c2cccc(NC(=O)NC3CCCCC3)c2O[C@H]1CN(C)Cc1ccccc1	-0.226	54.4	114.6*	-6.0	5.9
Cc1c(CCC(=O)O)c(=O)oc2cc(OCc3ccc(Cl)c(Cl)c3)ccc12	.	-23.0	15.5	-1.1	35.4
O=C(COc1ccc(Cl)cc1Cl)Nc1ncccn1	.	-57.7	9.2	.	.
COc1ccccc1-c1c(C(F)(F)F)oc2cc(OCC(=O)OC(C)C)ccc2c1=O	.	0.3	95.7*	.	.
CC(C)NC(=O)N(C)C[C@H]1Oc2ccc(NS(=O)(=O)c3cccs3)cc2C(=O)N([C@H](C)CO)C[C@H]1C	-0.134	8.1	10.8	2.2	7.0
COc1ccc(O)c(-c2cnc(=S)[nH]c2-c2cc(OC)ccc2OC)c1	0.0795	-31.3	5.8	-2.5	1.6
COc1ccc(OCc2nnc3n2N=C(c2ccc(OC)c(OC)c2)C(c2ccccc2)S3)cc1 (configuration not stated)	.	0.9	21.0	-3.9	99.0*
C[C@H](CO)N1C[C@H](C)[C@H](CN(C)C(=O)Nc2ccccc2)Oc2c(NC(=O)Nc3ccc(F)cc3)cccc2C1=O	3.05*	16.7	53.6	-1.2	-0.4
NC(=O)COc1ccccc1/C=N/NC(=O)c1ccccc1O	0.502	.	.	.	-6.5
C[C@@H]1CN([C@@H](C)CO)C(=O)c2cccc(NC(=O)Nc3ccc(F)cc3)c2O[C@@H]1CN(C)S(C)(=O)=O	-0.0311	-7.3	3.6	-2.8	89.9*
COc1ccc(S(=O)(=O)N(C)C[C@@H]2Oc3ccc(NC(=O)Nc4ccc(C(F)(F)F)cc4)cc3CC(=O)N([C@@H](C)CO)C[C@@H]2C)cc1	-0.0268	49.6	102.2*	-3.7	36.9
COCCOC(=O)N1C(=O)[C@@]2(c3ccccc31)[C@H](C(N)=O)[C@H]1C(=O)O[C@H](c3ccccc3)[C@H](c3ccccc3)N1[C@@H]2c1ccc(O)cc1	0.168	.	.	.	3.1
O=C(COc1ccc2ccccc2c1)Nc1ccc(Cc2ccccn2)cc1	.	.	.	.	-2.4
SMILES	YB-1 expression	MITF inh	NOMO-1 viab	PD-1 reverse act	U2OS ROS induce
COc1ccc(N(C(C)C(=O)Nc2ccc(Br)cc2F)S(C)(=O)=O)cc1 (configuration not stated)	.	4.6	6.0	-0.6	14.2
CC(NS(=O)(=O)c1ccc(Cl)cc1)C(=O)Nc1cccc2ccccc12 (configuration not stated)	.	17.3	13.8	-1.3	-3.0
C[C@@H]1CN([C@H](C)CO)C(=O)Cc2cc(NS(=O)(=O)c3cccs3)ccc2O[C@H]1CN(C)Cc1ccc(-c2ccccc2)cc1	-0.296	10.7	48.8	0.6	96.5*
CC(C)NC(=O)N(C)C[C@H]1Oc2c(NC(=O)Nc3ccc(F)cc3)cccc2C(=O)N([C@@H](C)CO)C[C@H]1C	4.28*	3.7	11.9	-5.3	-13.5
COc1ccc(CN(C)C[C@@H]2Oc3ccc(NC(=O)Nc4ccc(C(F)(F)F)cc4)cc3CC(=O)N([C@H](C)CO)C[C@H]2C)cc1	-0.0598	2.9	18.4	-1.4	-8.4
COc1cc(CNCc2cccc(C(F)(F)F)c2)cc(OC)c1	.	.	.	.	-7.5
O=C(/C=C/c1ccc(O)c(O)c1)O[C@@H]1C[C@](O)(C(=O)O)C[C@@H](O)[C@H]1O	-0.158	0.4	16.5	.	0.1
NC(=O)CSc1nnc(Cc2ccccc2)n1-c1ccccc1	.	0.5	29.3	0.8	-27.4
O=C(CSc1nc2ccccc2[nH]1)Nc1cccc(Cl)c1	.	-31.5	6.8	-3.5	?
CCOC(=O)c1ccccc1NC(=O)CC1Sc2ccc(C(F)(F)F)cc2NC1=O (configuration not stated)	.	1.6	18.1	-1.7	-7.5
Cc1cc(NC(=O)NCCCN2CCN(C3CCCCC3)CC2)ccc1Cl	.	-16.8	-4.3	3.1	-2.9
Cc1noc(C)c1NC(=O)N(C)C[C@@H]1Oc2ccc(NS(C)(=O)=O)cc2CC(=O)N([C@@H](C)CO)C[C@@H]1C	-0.197	7.2	-1.9	.	15.6
C[C@H](CO)N1C[C@H](C)[C@@H](CN(C)Cc2ccc3c(c2)OCO3)Oc2ccc(NC(=O)Cc3cn(C)c4ccccc34)cc2C1=O	0.081	23.3	52.1	-3.4	116.6*
C[C@@H]1CN([C@H](C)CO)C(=O)Cc2cc(NC(=O)C3CCCCC3)ccc2O[C@@H]1CN(C)Cc1ccc(Cl)c(Cl)c1	-0.208	25.6	114.2*	-5.8	25.6
COCCOC(=O)N1C(=O)[C@@]2(c3cc(C#CC4=CCCCC4)ccc31)[C@H](c1ccccc1OCCO)N1[C@H](c3ccccc3)[C@H](c3ccccc3)OC(=O)[C@H]1[C@@H]2C(=O)NC[C@H](O)c1ccccc1	-0.213	.	.	.	143.6*
COc1ccc(NC(=O)N(C)C[C@H]2Oc3ccc(NC(=O)Cc4ccccc4)cc3CC(=O)N([C@@H](C)CO)C[C@@H]2C)cc1	0.176	3.6	0.6	.	99.5*
